Most compounds without a hit are left out; they make up all but 8.5% or so of the library.
Sfp inh – inhibitors of Bacillus subtilis Sfp phosphopantetheinyl transferase; Potency, µM, hits mostly inhibitors; Q9F4F7; 3.5% of 310,000 active; Biochemical Sfp PPTase activity, qHTS; active = well fitted curve in the direction sought with a large enough effect; inconclusive = small, poorly fitted or top-dose-only effect, or another doubt; inactive = no such curve, though single readings can be large; an effect the other way counts as inactive or inconclusive;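 note: the enzyme is Sfp with the accession as filed and its product quenches rhodamine fluorescence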
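Step 1, compound plus 15 nM Sfp-PPTase, 15 min, room temperature. Step 2, add rhodamine-CoA (5 uM) and BHQ-2-YbbR (12.5 uM). Step 3, read 525/598 nm fluorescence at 0 and 30 min.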
GoLoco inh red – blocks human Gai1 binding to RGS12 GoLoco peptide, red readout; P63096; Gai1:RGS12 GoLoco peptide FP, rhodamine, 10 min; Potency, µM (highest dose often 61.6 µM), usual class: inhibitors; 0.44% of 230,000 active; AID 880; active = well fitted inhibition curve with a large enough effect, not every such curve was filed as active; inactive = no such curve, though single readings can be large or run the other way; note: nearly all actives have a fitted effect of over 30% in size
KDM4E inh – blocks human JMJD2E demethylase activity | JMJD2E catalytic domain, FDH-coupled NADH fluorescence (FDH is formaldehyde dehydrogenase) | Potency, µM (highest dose often 57.1 µM), actives largely listed as inhibitors | 1.6% of 230,000 active | AID 2147; note: nearly all actives have a fitted effect of over 50% in size
Target sequence (B2RXH2 1-337 limits assumed): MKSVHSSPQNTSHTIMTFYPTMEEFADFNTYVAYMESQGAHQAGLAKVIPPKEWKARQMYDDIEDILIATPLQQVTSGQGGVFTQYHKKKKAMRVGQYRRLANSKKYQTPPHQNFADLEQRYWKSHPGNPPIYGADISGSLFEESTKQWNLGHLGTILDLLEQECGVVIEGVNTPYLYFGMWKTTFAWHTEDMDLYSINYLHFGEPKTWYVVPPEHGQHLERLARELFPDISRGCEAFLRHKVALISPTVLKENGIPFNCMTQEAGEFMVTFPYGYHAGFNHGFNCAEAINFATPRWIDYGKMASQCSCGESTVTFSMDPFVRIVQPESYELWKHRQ
NPSR antagonist – neuropeptide S receptor (human) antagonism, cAMP; Q6W5P4; CHO-NPSR cells, cAMP TR-FRET, antagonist mode; Potency, µM (highest dose often 38.3 µM), most hits filed as inhibitors; 1% of 220,000 active; active = well fitted curve in the direction sought with a large enough effect; inconclusive = small, poorly fitted or top-dose-only effect, or another doubt; inactive = no such curve, though single readings can be large; an effect the other way counts as inactive or inconclusive; note: nearly all actives have a fitted effect of over 50% in size
ALDH1A1 block – inhibitors of human aldehyde dehydrogenase 1A1; P00352; Purified ALDH1A1, NADH fluorescence, propionaldehyde substrate; Potency, µM (titrated, usually from 75.3 µM), usual class: inhibitors; 7.3% of 220,000 active
Coupling enz – counter-screen for Giardia aldolase inhibitors: coupling enzyme system; coupling enzyme system counterscreen, AmpLite Red fluorescence; 0.67% of 290,000 active; activity change, negative = inhibition, % at 58.2 µM, hits read low; in the data active = activity change below about -30%
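Activity here indicates interference with the coupling reaction, not aldolase inhibition. Compounds at 57.5 uM final met coupling enzymes for 10 min at RT; substrate and AmpLite Red detection followed, with a 525/598 nm fluorescence read after 20 min.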
Each line names hits and unclear results; the compound was inactive in the other large screens. Unless noted, calls come from the whole dose curve; as a rule, active = well fitted inhibition curve with a large enough effect (not every such curve was filed as active); inconclusive = small, poorly fitted or top-dose-only effect, or another doubt; inactive = no such curve, though single readings can be large or run the other way.

CC(C)(O)[C@@H]1[C@H]2OC(=O)[C@@H]1[C@]1(O)C[C@H]3O[C@]34C(=O)O[C@H]2[C@@]14C (tested in a mixture with another compound)	none (no result: NPSR antagonist)
CC(C)(C)c1cc(O)ccc1O	Sfp inh 39.8µM, ALDH1A1 block 3.55µM (no result: KDM4E inh, NPSR antagonist, Coupling enz)
COCCCn1c(N)c(C(=O)Nc2ccccc2)c2nc3ccccc3nc21	KDM4E inh inconclusive, NPSR antagonist inconclusive (no result: ALDH1A1 block)
CCOc1ccc(N2C(=O)NC(=O)/C(=C/c3cnc(SC)nc3)C2=O)cc1	Sfp inh 28.2µM, KDM4E inh 35.5µM, ALDH1A1 block inconclusive
Cc1ccc(N2C(=O)NC(=O)/C(=C\c3cnc(-c4ccccc4)nc3)C2=O)cc1	Sfp inh 56.2µM, KDM4E inh 3.16µM, ALDH1A1 block 8.91µM
COc1ccc(CN2C(=O)NC(=O)/C(=C/c3ccc(OC)c(OC)c3OC)C2=O)cc1	Sfp inh 40µM, KDM4E inh inconclusive (no result: ALDH1A1 block)
CCCOc1ccc2[nH]cc(C3=CCNCC3)c2n1	Sfp inh inconclusive, KDM4E inh inconclusive, ALDH1A1 block inconclusive (no result: NPSR antagonist)
CC(C)(C)c1ccccc1O	ALDH1A1 block 31.6µM (no result: Sfp inh, KDM4E inh, NPSR antagonist, Coupling enz)
CCOc1ccc(N2C(=O)/C(=C\c3cccs3)C(=O)NC2=S)cc1	Sfp inh 12.6µM, NPSR antagonist inconclusive, ALDH1A1 block 17.8µM
O=[As](O)(O)c1ccc2nc3cc([As](=O)(O)O)ccc3nc2c1	none (no result: Sfp inh, KDM4E inh, NPSR antagonist, Coupling enz)
CN1C(=O)[C@]23CC4=CC=C[C@H](O)[C@H]4N2C(=O)[C@@]1(CO)SS3	Sfp inh 2.5µM (no result: GoLoco inh red, KDM4E inh, NPSR antagonist, ALDH1A1 block)
CC(C)CCCC(C)C1CCC2C3=CC[C@@H]4CC(O)CC[C@@]4(C)C3CC[C@]21C (stereo partly specified)	ALDH1A1 block inconclusive (no result: NPSR antagonist)
[N-]=[N+]=CC(=O)CC[C@H](N)C(=O)O	none (no result: Sfp inh, KDM4E inh, NPSR antagonist, Coupling enz)
C=CCNC(=S)/N=C/c1c(O)[nH]c(=O)[nH]c1=O	Sfp inh 44.7µM, KDM4E inh 2.51µM
Oc1ccc(/C=N/NP(=S)(c2ccccc2)c2ccccc2)cc1	Sfp inh inconclusive, ALDH1A1 block 20µM
CN1C(=O)NC(c2cccc(O)c2)C(C(=O)c2cccs2)C1(O)C(F)(F)F (stereo unspecified)	KDM4E inh inconclusive, NPSR antagonist inconclusive, ALDH1A1 block 0.79µM
Cc1ncc([N+](=O)[O-])n1CCN=[N+]=[N-]	none (no result: Sfp inh, KDM4E inh, NPSR antagonist, Coupling enz)
O=C1NC(=S)N(c2ccccc2F)C(=O)/C1=C\c1cccs1	Sfp inh 11.2µM, NPSR antagonist inconclusive, ALDH1A1 block 20µM
ClCc1ccccc1	none (no result: Sfp inh, KDM4E inh, NPSR antagonist, Coupling enz)
O=C(CSc1nnnn1-c1ccccc1)Nc1ccc(N2CCOCC2)c(Cl)c1	GoLoco inh red 7.1µM, ALDH1A1 block 2.2µM
O=C(O)CCn1cc(C=C2C(=O)NC(=S)NC2=O)c(-c2cccc(Cl)c2)n1	Sfp inh 22µM, KDM4E inh inconclusive, ALDH1A1 block 3.5µM
c1cncc(CNC2=NCCCCC2)c1	none
COC(=O)Nc1cccc(OC(=O)Nc2cccc(C)c2)c1	ALDH1A1 block inconclusive (no result: Sfp inh, KDM4E inh, NPSR antagonist, Coupling enz)
CC(=O)OC1C(=O)[C@]2(C)C(O)CC3OC[C@]3(OC(C)=O)C2[C@@H](OC(=O)c2ccccc2)[C@]2(O)CC(O)C(C)=C1C2(C)C (stereo partly specified)	KDM4E inh inconclusive, ALDH1A1 block inconclusive (no result: NPSR antagonist)
O=C(O)C1Sc2[nH]c(=O)sc2C2c3cc(Cl)ccc3OC(=O)C12 (stereo unspecified)	Sfp inh 50µM, KDM4E inh 14µM, ALDH1A1 block 13µM
CC(C)C[C@H]1C(=O)N2CCC[C@@H]2[C@@]2(O)O[C@](NC(=O)[C@@H]3C=C4c5cccc6[nH]cc(c56)C[C@@H]4N(C)C3)(C(C)C)C(=O)N12	KDM4E inh inconclusive, ALDH1A1 block inconclusive (no result: NPSR antagonist)
CC(=O)Nc1ccc(C2CN(C)CC2C(=O)c2ccc(Cl)cc2)cc1 (stereo unspecified)	ALDH1A1 block inconclusive
CSc1nc2ccccc2n1C(=O)Oc1ccccc1	ALDH1A1 block inconclusive
COc1ccc(CN2C(=O)NC(=O)/C(=C/c3ccoc3)C2=O)cc1	Sfp inh inconclusive (no result: ALDH1A1 block)
COc1ccc(N2C(=O)/C(=C/c3ccc(C)o3)C(=O)NC2=S)c(OC)c1	Sfp inh 39.8µM (no result: GoLoco inh red, KDM4E inh, NPSR antagonist, ALDH1A1 block)
CN1CC(C(=O)c2ccc(Cl)cc2)C(c2ccc(N(C)C)cc2)C1 (stereo unspecified)	ALDH1A1 block 10µM

Screens: PubChem BioAssay, National Center for Advancing Translational Sciences (NCATS)
